Experimental data taken from PubChem BioAssay AID1159580 (chemical genetic matrix, 2015).
Several values for one entry are separate records, joined by “and”; a condition that tells them apart may be missing. Equal values may be shown once. Out of some 5,500 compounds screened, about 2,000 (36%) were called active. Not shown: some 18% with an inconclusive outcome. No stated cut-off is given here; in the data, active means normalized growth mostly below about 0.91 (no sharp cut-off); inconclusive means no clear call, values can overlap the other calls; inactive means mostly above about 0.92. Some of the results follow.

Experiment: chemical genetic growth profiling, strain panel (AID 1159580);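 further: tested at 20 µM; growth read once vehicle control cultures reached saturation at 30 °C; 1 = growth at the plate median or of vehicle wells; lower values mean less growth of the strain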
Details: S. cerevisiae deletion strains, growth OD

Measured: normalized growth

CCN(CC)CCNC(=O)c1cc(Br)c(N)cc1OC
inactive: locus YAL021C, strain ccr4, hits give low values 0.984 | locus YAL026C, strain drs2, hits give low values 0.997 | locus YAL030W, strain snc1, hits give low values 0.997 | locus YBL061C, strain skt5, hits give low values 0.992 | locus YBR009C, strain hhf1, hits give low values 1.02 | locus YBR021W, strain FUR4, hits give low values 1.03 | locus YBR023C, strain chs3, hits give low values 0.992 | locus YBR171W, strain sec66, hits give low values 0.983 | locus YBR229C, strain ROT2, hits give low values 0.957 | locus YBR231C, strain swc5, hits give low values 0.981 | locus YBR279W, strain paf1, hits give low values 0.991 | locus YCL011C, strain gbp2, hits give low values 0.978 | locus YCL016C, strain dcc1, hits give low values 0.992 | locus YCL029C, strain bik1, hits give low values 0.989 | locus YCL061C, strain MRC1, hits give low values 0.984 | locus YCL069W, strain vba3, hits give low values 0.987 | locus YCR088W, strain abp1, hits give low values 0.981 | locus YDL005C, strain med2, hits give low values 0.989 | locus YDL035C, strain GPR1, hits give low values 0.986 | locus YDL040C, strain nat1, hits give low values 1 | locus YDL074C, strain BRE1, hits give low values 0.947 | locus YDL101C, strain DUN1, hits give low values 0.976 | locus YDL134C, strain PPH21, hits give low values 1.01 | locus YDL185W, strain tfp1, hits give low values 0.983 | locus YDL192W, strain arf1, hits give low values 0.983 | locus YDR001C, strain nth1, hits give low values 0.979 | locus YDR069C, strain doa4, hits give low values 1.01 | locus YDR101C, strain arx1, hits give low values 0.979 | locus YDR137W, strain rgp1, hits give low values 1.04 | locus YDR159W, strain sac3, hits give low values 1 | locus YDR162C, strain NBP2, hits give low values 1 | locus YDR195W, strain ref2 0.967 | locus YDR297W, strain sur2, hits give low values 0.976 | locus YDR318W, strain mcm21, hits give low values 1 | locus YDR334W, strain swr1, hits give low values 0.954 | locus YDR335W, strain msn5, hits give low values 0.987 | locus YDR388W, hits give low values 0.989 | locus YDR392W, strain spt3, hits give low values 0.932 | locus YDR502C, strain sam2, hits give low values 0.983 | locus YEL003W, strain gim4, hits give low values 0.979 | locus YEL037C, strain rad23, hits give low values 0.985 | locus YEL061C, strain CIN8 (second series), hits give low values 0.982 | locus YEL061C, strain CIN8, hits give low values 0.978 | locus YER015W, strain faa2, hits give low values 0.986 | locus YER016W, strain bim1, hits give low values 0.997 | locus YER110C, hits give low values 0.978 | locus YER111C, strain swi4, hits give low values 1.01 | locus YER155C, strain BEM2 (second series), hits give low values 1 | locus YER155C, strain BEM2, hits give low values 1 | locus YER167W, strain BCK2, hits give low values 1.01 | locus YFR010W, strain ubp6, hits give low values 0.984 | locus YGL078C, strain dbp3, hits give low values 0.974 | locus YGL086W, strain mad1, hits give low values 0.98 | locus YGL167C, strain pmr1, hits give low values 0.98 | locus YGL173C, strain kem1, hits give low values 0.991 | locus YGL227W, strain vid30, hits give low values 0.995 | locus YGL240W, strain doc1, hits give low values 0.993 | locus YGL248W, strain PDE1, hits give low values 0.971 | locus YGL253W, strain hxk2, hits give low values 0.982 | locus YGR078C, strain PAC10, hits give low values 0.975 | locus YGR135W, strain pre9, hits give low values 1.04 | locus YGR252W, strain gcn5, hits give low values 1.02 | locus YHR013C, strain ard1, hits give low values 0.972 | locus YHR027C, strain rpn1, hits give low values 0.976 | locus YHR030C, strain SLT2, hits give low values 0.997 and 0.978 | locus YHR079C, strain IRE1 (second series), hits give low values 0.989 | locus YHR079C, strain IRE1, hits give low values 1 | locus YHR094C, strain hxt1, hits give low values 0.985 | locus YHR129C, strain ARP1, hits give low values 1 | locus YHR142W, strain chs7, hits give low values 0.97 | locus YHR200W, strain rpn10, hits give low values 0.994 | locus YIL066C, strain RNR3, hits give low values 0.965 | locus YIL073C, strain SPO22, hits give low values 1.04 | locus YIL125W, strain kgd1, hits give low values 0.985 | locus YIR030C, strain dcg1, hits give low values 0.986 | locus YJL092W, strain hpr5, hits give low values 0.973 | locus YJL095W, strain BCK1 (second series), hits give low values 0.99 | locus YJL095W, strain BCK1, hits give low values 0.962 and 0.993 | locus YJL115W, strain asf1, hits give low values 0.966 | locus YJL129C, strain trk1, hits give low values 0.99 | locus YJL134W, strain LCB3, hits give low values 0.994 | locus YJL154C, strain vps35, hits give low values 0.986 | locus YJL164C, strain tpk1, hits give low values 1.01 | locus YJL166W, strain qcr8, hits give low values 0.998 | locus YJL168C, strain set2, hits give low values 0.987 | locus YJL187C, strain SWE1 (second series), hits give low values 0.944 | locus YJL187C, strain SWE1, hits give low values 0.993
